± gives the standard deviation of the averaged measurements.
Key:
DLD1 [1] = test: cell viability (CellTiter-Glo) relative to plate median (fraction of plate median); higher = more viable cells; conditions: 5 µM; treatment time 24 h; reporter: 7TFP
Procedure, shortened: (§1)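 Library compounds, at a final 5 µM, stayed on reporter cells for 24 h. The cells were colorectal cancer lines stably transduced with lentiviral TCF/Wnt firefly luciferase reporters, seeded in 384-well plates 24 h before dosing. Firefly luciferase or CellTiterGlo luminescence from parallel plates was normalised to the plate median in webcellHTS2 (additive, no log transformation), and two independent replicates were averaged.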

HCT116 = test: as above; conditions: 5 µM; treatment time 24 h; reporter: TCF4/Wnt
Procedure, shortened: as §1

SW480 [2] = test: as above; conditions: 5 µM; treatment time 24 h; reporter: 7TFP
Procedure, shortened: as §1

DLD1 [3] = test: TCF/Wnt firefly luciferase reporter signal relative to plate median (fraction of plate median); higher = higher Wnt reporter signal; conditions: 5 µM; treatment time 24 h; reporter: 7TFP
Procedure, shortened: as §1

SW480 [4] = test: as above; conditions: 5 µM; treatment time 24 h; reporter: 7TFP
Procedure, shortened: as §1

Compound	cell viability (DLD1 [1])	cell viability (HCT116)	cell viability (SW480 [2])	TCF/Wnt firefly luciferase reporter signal (DLD1 [3])	TCF/Wnt firefly luciferase reporter signal (SW480 [4])
C[C@]12CC[C@H](O)CC1=CC[C@@H]1[C@@H]2CC[C@]2(C)C(=O)CC[C@@H]12	1.04	1.15 ± 0.021	1.02 ± 0.021	1.04 ± 0.14	0.916 ± 0.026
O=C1CCCN1CC#CCN1CCCC1	1.07 ± 0.092	1.11 ± 0.028	1.05 ± 0.042	1.01 ± 0.032	0.8175 ± 0.0035
CC(C)c1cc2c(c(O)c1O)[C@@]1(C(=O)O)CCCC(C)(C)[C@@H]1CC2	0.981 ± 0.013	1.03 ± 0.079	1.03 ± 0.021	1.03 ± 0.021	0.944 ± 0.11
CC(C)[N+](C)(CCC(C(N)=O)(c1ccccc1)c1ccccc1)C(C)C	1.045 ± 0.0071	1.055 ± 0.0071	0.996 ± 0.0057	1.02 ± 0.12	1.03 ± 0.042
C[C@@H]1CC[C@]2(NC1)O[C@H]1C[C@H]3[C@@H]4CC=C5C[C@@H](O)CC[C@]5(C)[C@H]4CC[C@]3(C)[C@H]1[C@@H]2C	0.943 ± 0.011	0.904 ± 0.035	0.957 ± 0.044	0.963 ± 0.037	0.978 ± 0.016
COC[C@]12CN(C=O)[C@@H]3[C@@H]4[C@H](OC)[C@H]1[C@@]3([C@@H](OC)C[C@H]2O)[C@@H]1C[C@@]2(O)[C@H](OC(=O)c3ccccc3)[C@@H]1[C@]4(OC(C)=O)[C@@H](O)[C@@H]2OC	1.01 ± 0.057	1.17 ± 0.057	1.05 ± 0.071	0.934 ± 0.15	1.02 ± 0.052
C[C@]12CCC(=O)C(O)=C1CC[C@@H]1[C@@H]2CC[C@]2(C)C(=O)CC[C@@H]12	0.956 ± 0.011	0.996 ± 0.076	0.9485 ± 0.0021	1.01 ± 0.023	1.01 ± 0.073
C/C=C/[C@H]1O[C@@](O)([C@@H](C)[C@H](O)[C@H](C)[C@H]2OC(=O)/C(OC)=C/C(C)=C/[C@@H](C)[C@@H](O)[C@@H](C)[C@@H](O)[C@H](C)C/C(C)=C/C=C/[C@@H]2OC)C[C@@H](O[C@H]2C[C@@H](O)[C@H](OC(N)=O)[C@@H](C)O2)[C@@H]1C [Concanamycin B]	0.935 ± 0.0085	0.941 ± 0.011	1.05 ± 0.014	0.9065 ± 0.0064	1.05 ± 0.042
c1ccc2c(c1)sc1ccccc12	1 ± 0.026	0.97 ± 0.11	1.01 ± 0.049	0.867 ± 0.033	0.935 ± 0.036
NCC1(CC(=O)O)CCCCC1	1 ± 0.083	1.08 ± 0.021	0.981 ± 0.013	1.07 ± 0.057	1.1 ± 0.064
CC(=O)C1CCC2C3CCC4C[C@H](O)CCC4(C)C3C[C@H](O)C12C (stereo partly drawn) [DIHYDROXY (3alpha,12alpha)PREGNAN-20-ONE]	1.01 ± 0.042	1.12 ± 0.13	1.1 ± 0.064	0.9925 ± 0.0064	0.9855 ± 0.0021
O=C1NC(=O)C(=O)C(=O)N1	1.01 ± 0.057	0.935 ± 0.063	0.945 ± 0.014	0.829 ± 0.03	0.901 ± 0.064
O=C1c2ccccc2-c2cccc3cccc1c23	1 ± 0.084	0.852 ± 0.088	0.991 ± 0.028	0.912 ± 0.056	0.987 ± 0.033
C=C1[C@@H]2CCC3[C@@](CC[C@@H]4[C@H](C(=O)O)C[C@@H](O[C@@H]5O[C@H](CO)[C@@H](OS(=O)(=O)O)[C@H](OS(=O)(=O)O)[C@H]5OC(=O)CC(C)C)C[C@@]34C)(C2)[C@@H]1O (stereo not given in full)	1 ± 0.093	1.04 ± 0.061	1.01 ± 0.054	1.03 ± 0.072	0.9585 ± 0.0064
CC1(C)C(=O)C=C[C@]2(C)[C@H]3CC[C@@]4(C)[C@H](c5ccoc5)OC(=O)[C@H]5O[C@]54[C@]3(C)[C@H](O)C[C@@H]12	1.01 ± 0.12	1.08 ± 0.028	0.989 ± 0.016	0.904 ± 0.028	0.972 ± 0.097
O=[N+]([O-])O[C@H]1CO[C@H]2[C@@H]1OC[C@H]2O[N+](=O)[O-]	1	1.07 ± 0.014	1.05 ± 0.028	1.02 ± 0.11	1.11
C=C[C@H]1CN2CC[C@H]1C[C@H]2[C@H](O)c1ccnc2ccccc12	1.03 ± 0.059	1.07 ± 0.042	1.01 ± 0.023	0.862 ± 0.061	0.981 ± 0.028
CCOC(=O)c1cncn1[C@H](C)c1ccccc1	1.04 ± 0.035	0.987 ± 0.018	0.9905 ± 0.0078	0.965 ± 0.013	0.995 ± 0.022
C[C@]12CC[C@H]3[C@@H](CC[C@]4(O)C[C@@H](O)CC[C@]34C=O)[C@@]1(O)CC[C@@H]2C1=CC(=O)OC1	0.579 ± 0.021	0.502 ± 0.12	0.746 ± 0.046	0.226 ± 0.12	0.58 ± 0.054
COc1cc2c(cc1OC)[C@H](C)NCC2	0.962 ± 0.044	0.96 ± 0.13	0.9455 ± 0.00071	1.06 ± 0.085	1.07 ± 0.014
C=CCc1cc(OC)c2c(c1OC)OCO2	0.962 ± 0.15	0.864 ± 0.057	0.994 ± 0.023	0.876 ± 0.099	0.976 ± 0.033
CCCCCCCCCCCCCCCC[n+]1ccccc1	0.885 ± 0.07	0.797 ± 0.13	0.95 ± 0.028	0.773 ± 0.062	0.661 ± 0.073
CN1[C@@H]2CC[C@H]1C[C@@H](OC(=O)[C@H](CO)c1ccccc1)C2	1.06 ± 0.14	1.09	1 ± 0.086	0.974 ± 0.11	1.05 ± 0.028
CC(=O)OCC1=C(C(=O)O)N2C(=O)[C@@H](NC(=O)CCC[C@@H](N)C(=O)O)[C@H]2SC1	0.955 ± 0.13	0.906 ± 0.13	0.9165 ± 0.0064	1.175 ± 0.0071	1.09 ± 0.05
COc1cc2c(cc1OC)[C@@]13CCN4CC5=CCO[C@H]6CC(=O)N2[C@H]1[C@H]6[C@H]5C[C@H]43	1.06 ± 0.05	1 ± 0.097	1.04 ± 0.035	0.876 ± 0.096	0.974 ± 0.031

Reference: the supplement of paper PMC6522484
